Bioassay records: PubChem BioAssay, National Center for Advancing Translational Sciences (NCATS)
Most compounds without a hit are left out; they make up all but 3% or so of the library.
12-LOX inh: ALOX12 (human) lipoxygenase inhibition | P18054 | purified 12hLO, xylenol orange hydroperoxide absorbance | Potency, µM (top dose mostly 108 µM), inactives show top-dose activity change, negative = inhibition, actives largely listed as inhibitors | actives 1.1% (n = 580,000); active means well fitted inhibition curve with a large enough effect; inconclusive means small, poorly fitted or top-dose-only effect, or another doubt; inactive means no such curve, though single readings can be large or run the other way; further: potency means the concentration at half of the fitted maximal effect; on the % scale 0 is the no-effect control and ±100 the full control effect
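Purified human 12hLO (150 nM final) in 25 mM Hepes, 0.01% Triton X-100, pH 7.0 was preincubated 15 min at room temperature with compound. Then 40 uM arachidonic acid was added, 30 min. Hydroperoxide was read by Fe-XO absorbance ratio 573/405 nm.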
BCR signal inh: blocks chronic active B-cell receptor signaling; ABC-DLBCL IkBa-CBG/CBR reporter, luminescence ratio, 4 h; Potency, µM (titrated, usually from 46.1 µM), without a hit: at the top dose activity change, negative = inhibition, usual class: inhibitors; actives 0.05% (n = 340,000); active means well fitted inhibition curve with a large enough effect in the signal ratio, with a control signal flat, not every such curve was filed as active; inconclusive means small, poorly fitted or top-dose-only effect, or effect the other way, or a change in a side signal; the % refers to the signal ratio;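 further: potency means the concentration at half of the fitted maximal effect; plate controls were basal doxycycline-induced cells for no effect and cells given 10 µM MG132 for full effect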
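TMD8 ABC-DLBCL cells carrying doxycycline-inducible green luciferase fused to IkappaBalpha plus unfused red luciferase were exposed to compounds (up to 46 uM) for 4 hrs at 37C. Activity came from the overlap-corrected green/red luminescence ratio.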
KCNH2 3.1 block: blocks the human KCNH2 3.1 channel isoform; U2OS KCNH2 3.1, thallium flux FluxOr; active compounds read low; activity change, % (tested at about 1.8 µM); actives 0.95% (n = 340,000);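 active means maximum activity change below -70%; inconclusive means maximum activity change from -70% to -50%; inactive means maximum activity change above -50%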;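 further: thallium influx rate constant from kinetic fluorescence after stimulation buffer; on the % scale 0 is the no-effect control and ±100 the full control effect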
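Virally transduced U2OS (3.1 isoform, 4 h infection in dark at RT) → overnight 37 C → FluxOr + Red40 in HBSS/HEPES, 45 min → stimulation buffer, 2 min kinetic read → rate constant vs DMSO controls.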
hERG WT inh: inhibitors of human wildtype KCNH2 potassium channel; Q12809; U2OS, BacMam KCNH2, thallium flux FluxOr; active compounds read low; activity change, % at 1.84 µM; actives 0.37% (n = 340,000); AID 720551;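 active means maximum activity change below -70%; inconclusive means maximum activity change between -70% and -50%; inactive means maximum activity change above -50%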; further: on the % scale 0 is the no-effect control and ±100 the full control effect
Target sequence (Q12809 whole entry, looked up): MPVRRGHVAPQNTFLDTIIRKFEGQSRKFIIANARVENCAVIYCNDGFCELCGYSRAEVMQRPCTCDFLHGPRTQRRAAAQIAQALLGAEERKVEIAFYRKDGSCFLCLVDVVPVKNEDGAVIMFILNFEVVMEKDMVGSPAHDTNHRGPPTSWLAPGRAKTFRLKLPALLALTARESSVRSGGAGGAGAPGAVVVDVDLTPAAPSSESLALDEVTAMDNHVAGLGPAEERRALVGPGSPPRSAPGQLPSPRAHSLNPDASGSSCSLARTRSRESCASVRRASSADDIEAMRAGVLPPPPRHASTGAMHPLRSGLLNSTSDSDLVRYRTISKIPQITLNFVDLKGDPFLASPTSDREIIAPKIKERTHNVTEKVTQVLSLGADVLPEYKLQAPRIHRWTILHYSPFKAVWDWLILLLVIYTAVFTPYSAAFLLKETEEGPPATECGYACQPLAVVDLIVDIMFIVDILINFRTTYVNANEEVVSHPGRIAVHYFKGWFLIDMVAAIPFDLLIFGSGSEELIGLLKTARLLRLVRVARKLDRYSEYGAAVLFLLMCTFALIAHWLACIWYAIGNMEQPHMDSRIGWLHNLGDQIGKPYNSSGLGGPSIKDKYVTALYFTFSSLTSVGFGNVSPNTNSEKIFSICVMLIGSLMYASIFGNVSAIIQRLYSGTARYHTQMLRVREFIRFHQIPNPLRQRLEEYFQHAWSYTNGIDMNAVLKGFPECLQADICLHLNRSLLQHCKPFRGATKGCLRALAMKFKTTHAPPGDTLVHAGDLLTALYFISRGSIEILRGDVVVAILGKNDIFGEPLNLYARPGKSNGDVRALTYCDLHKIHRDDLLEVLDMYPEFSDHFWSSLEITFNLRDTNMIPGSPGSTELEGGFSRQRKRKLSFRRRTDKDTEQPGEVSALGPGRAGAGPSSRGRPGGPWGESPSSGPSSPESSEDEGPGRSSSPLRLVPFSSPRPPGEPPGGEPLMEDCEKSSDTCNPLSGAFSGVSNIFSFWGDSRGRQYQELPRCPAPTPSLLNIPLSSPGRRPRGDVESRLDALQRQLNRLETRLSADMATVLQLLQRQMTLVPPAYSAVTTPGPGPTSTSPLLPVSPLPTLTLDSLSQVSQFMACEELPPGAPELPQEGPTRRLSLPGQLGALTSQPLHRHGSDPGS
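U2OS cells were transduced with wild-type KCNH2 virus (2.03 x 10^8 / mL) for 4 h at room temperature, then cultured overnight at 37 C. Thallium flux was read with FluxOr dye. Rate constants were normalized to DMSO controls.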
LDHA block: inhibitors of human lactate dehydrogenase A | activity change, % (values are at about 110 or 230 µM) | AID 1347041 | actives 0.15% (n = 480,000) | purified LDHA, NADH/diaphorase-resazurin fluorescence; active compounds read low | P00338; in the data active means activity change below about -30%; inconclusive means mostly about -25% to -30%;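 further: plate controls were DMSO wells for no effect and wells without enzyme for full effect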
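Remaining NADH was detected by diaphorase (0.133 mg/mL) converting 37 µM resazurin to fluorescent resorufin, read at 0 and 20 minutes. The preceding 5-minute room-temperature reaction used 2 nM LDHA, 0.2 mM sodium pyruvate and 0.06 mM NADH at pH 7.4.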
ClpP mod: qHTS Assay for Activators of ClpP. ATP-dependent Clp protease proteolytic subunit (Bacillus subtilis (strain 168)), P80244. purified B. subtilis ClpP, FRET peptide cleavage, 20 min. Potency, µM (highest dose often 57.5 µM), without a hit: at the top dose activity change, negative = active. actives 1.9% (n = 340,000). AID 651965, 2013; active means well fitted falling curve with a large enough effect; inconclusive means small, poorly fitted or top-dose-only effect; inactive means no such curve, though single readings can be large or run the other way; further: potency means the concentration at half of the fitted maximal effect; the source files actives as falling curves though it sought activators and does not explain the sign; nearly all actives have a fitted effect of over 65% in size
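ClpP 10 microg/mL final, pH 8 Tris/KCl buffer with BSA, glycerol, Tween-20; compound pinned in; FRET-FV substrate; RT 20 min; Ex320/Em430; ΔFRET vs ADEP 5.8 microM, DMSO, no enzyme.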
Active calls of the source: *; ? = inconclusive; . = no result given; ! = not active in a repeat; [ ] = dose if it differs, or a comment.

SMILES | 12-LOX inh | BCR signal inh | KCNH2 3.1 block | hERG WT inh | LDHA block | ClpP mod
NCCCCCC(=O)N/N=C/c1coc2ccccc2c1=O | 0% | 3% | 4 | 0 | -9 | 18µM*
Cc1cccc(NC(=O)CSc2cccc3cccnc23)c1 | ? | ? | 7 | -10 | -2 | 5%
Cc1ccc(-c2cn3nc(N4CCC(C(=O)NCc5ccc(OC(C)C)cc5)CC4)sc3n2)cc1 | -10% | . | . | . | 3 | .
COc1ccccc1-c1cc(C(=O)O)c2cc(C)cc(C)c2n1 | 28µM* | . | . | . | -1 | .
Cn1nc(C2CCN(C(=O)c3ccccc3Cl)CC2)[nH]c1=O | 10%[176 µM] | . | . | . | . | .
Cc1ccc2[nH]c(=O)c(CN(Cc3cccs3)S(=O)(=O)c3ccc4c(c3)OCCO4)cc2c1 | -31% | 8% | -120* | 3 | -2 | -4%
CCCCCC(=O)Nc1ccc(N2CCN(CC)CC2)c(Cl)c1 | -36% | 4% | -102* | 23 | 1 | -1%
CC(OC(=O)c1nn(C)c(=O)c2ccccc12)C(=O)N1CC(=O)Nc2ccccc21 (stereo not drawn) | -4% | . | . | . | -2 | .
O=C(CSc1ccc(-c2cccnc2)nn1)Nc1ccccc1F | ? | -1% | 1 | 0 | -7 | -4%
Cc1cc(=O)oc2cc(OCC3CC(c4ccccc4)=NO3)ccc12 (stereo not drawn) | 10% | ? | -3 | 6 | 2 | 28µM*
CN(C)c1ccc(C2/C(=C(/O)c3ccc(Br)cc3)C(=O)C(=O)N2C)cc1 (stereo not drawn) | 5.6µM* | 1% | -176* | -2 | 1 | -1%
Cc1ccc(CNC(=O)c2scnc2C)s1 | 3% | . | . | . | 7 | .
Cc1nnc2n1CC(Nc1ncc(C(F)(F)F)cc1Cl)CC2 (stereo not drawn) | 39% | . | . | . | 13 | .
C#CCOc1ccc(/C=C2/C(=O)ON=C2C)cc1Cl | 8.9µM* | -5% | 9 | 3 | -7 | .
Cc1ccc(C)c(NC(=O)c2ccc3c(c2)CCC3)c1 | 0% | . | . | . | 4 | .
CCCC(=O)NC(=S)Nc1ccccc1C(F)(F)F | 5% | . | 4 | 1 | -7 | 1%
COC(=O)c1[nH]c2ccc(Cl)cc2c1NC(=O)C1CC1 | 0% | 7% | -6 | 17 | -9 | 32µM*
COc1ccc2oc(=O)c(-c3nnc(N)s3)cc2c1 | -14% | 6% | 6 | -10 | -6 | .
Cc1ccc(Nc2c(-c3ccccc3O)nc3cc(C)ccn23)cc1 | -13% | . | . | . | 0 | 28µM*
CCN(CC)c1ccc2c(-c3ccc(S(=O)(=O)O)cc3S(=O)(=O)[O-])c3ccc(=[N+](CC)CC)cc-3oc2c1 | . | ? | -9 | 3 | -232* | 0%
Cc1cc(C)cc(N(CC(=O)Nc2ccc(Br)cc2)S(=O)(=O)c2c(C)[nH]c(=O)[nH]c2=O)c1 | ? | 15% | -109* | -24 | -11 | -1%
CC(C)=C(NC(=O)c1ccccc1)C(=O)NCc1ccccc1 | 14% | -1% | -118* | -8 | -6 | .
CC(C)Oc1cccc(C2CC(=O)Nc3nc(N)sc32)c1 (stereo not drawn) | ? | . | . | . | 97 | .
CC(C)CNS(=O)(=O)c1ccc(CCC(=O)N2CCC(C(N)=O)CC2)cc1 | 8% | -10% | -113* | 4 | -2 | -3%
O=c1[nH]c(=O)n(Cc2ccccc2)c2c1CN(Cc1ccccc1Cl)CN2 | -46% | . | . | . | 4 | .
SMILES | 12-LOX inh | BCR signal inh | KCNH2 3.1 block | hERG WT inh | LDHA block | ClpP mod
O=C(CCNc1cccc(Cl)c1)c1cccs1 | 3% | 8% | -70* | -1 | 17 | 2%
CCN1CCN(CC(O)COCc2ccccc2)CC1 (stereo not drawn) | ? | 1% | 10 | 0 | -9 | -6%
CC(C)Cn1cnc2c(c(-c3ccccc3)c(-c3ccccc3)n2Cc2ccco2)c1=N | -89% | ? | -101* | -74* | -2 | -3%
Cc1nc(N2CCN(S(=O)(=O)c3ccccc3)CC2)c2cc(-c3ccccc3)sc2n1 | 0% | ? | -7 | -5 | -3 | 28µM*
CCCn1c(N2CCN(Cc3ccc(Cl)cc3)CC2)nc2ccccc21 | ? | 2% | -79* | -21 | -1 | 0%
CCCCCCOC(=O)C(C#N)c1nc2ccccc2nc1N1CCN(C)CC1 (stereo not drawn) | ? | ? | -71* | 9 | 3 | 1%
COC(=O)c1ccccc1S(=O)(=O)N(Cc1cc2ccc(OC)cc2[nH]c1=O)CC1CCCO1 (stereo not drawn) | -16% | -14% | 0 | -3 | 1 | 28µM*
NC1=NC[C@H](c2ccccc2)N1CCCCC1CCCCC1 | ? | 2% | 19 | 5 | -1 | 1%
Cc1ccc2nc(N3C(=O)C(O)=C(C(=O)c4ccco4)C3c3ccc(C)o3)sc2c1 (stereo not drawn) | ? | 9% | 1 | -10 | 18 | .
CCOP(=O)(OCC)C(NC(=O)c1ccc(OC)cc1)c1ccccc1 (stereo not drawn) | 0% | 3% | -96* | 2 | 1 | -1%
COc1ccc(CNc2oc(COc3cccc(Cl)c3)nc2C#N)cc1 | ? | . | . | . | -1 | .
Clc1cccc(-c2cc3nc4c(c(NCc5ccco5)n3n2)CCCC4)c1 | -11% | ? | -101* | -21 | 0 | ?
Cc1c(-n2c(SCC(=O)O)nnc2-c2ccccc2Cl)c(=O)n(-c2ccccc2)n1C | 0% | -1% | -18 | 15 | -2 | 35µM*
CCC(CC)C(=O)Nc1c2c(nn1-c1ccc(OC)cc1)CS(=O)(=O)C2 | -5% | -4% | 4 | -7 | 3 | -1%
CCOc1ccc(-c2nc(Cn3nnc(C(=O)Nc4cccc(Cl)c4)c3N)c(C)o2)cc1OC | 4% | . | . | . | 6 | .
CCc1nnc(NC(=O)CCC(=O)N2CCN(c3ccccn3)CC2)s1 | -1% | -2% | -13 | -8 | -2 | 18µM*
Cc1cccc(C2C3=C(COC3=O)Nc3c2c(=O)[nH]c(=O)n3CC(C)C)c1 (stereo not drawn) | ? | . | . | . | -2 | .
Cc1nn(Cc2ccccc2)c(C)c1NC(=O)CCCn1nc(C)c([N+](=O)[O-])c1C | -7% | 3% | 14 | 7 | 4 | 28µM*
Cc1ccc(C)c(N2CCN(C(=O)c3ccc4c(=O)n(CCc5ccccc5)c(=O)[nH]c4c3)CC2)c1 | -7% | . | . | . | -17 | -2%
N#Cc1cc(-c2ccccc2)cn(Cc2c(Cl)cccc2Cl)c1=O | 23% | 1% | 15 | 5 | -5 | 28µM*
O=C(CN1CCOCC1)Nc1ccc(-c2nc3ccccc3[nH]2)cc1 | 17% | 5% | -8 | -15 | -4 | 25µM*
S=c1[nH]nc(-c2ccc(Cl)cc2)n1/N=C/c1ccco1 | ? | -12% | -3 | -15 | -9 | 1%
